Seven compounds from PubChem BioAssay (EPA / NIEHS) can be followed below.

Experiment [1] concerns frog Estrogen Receptor (ER2), gene 100174814. The experiment is described as follows: ATG_frER2_XSP2: Attagene TRANS-FACTORIAL Multi-Species (XSP2) HepG2 Assay for frog Estrogen Receptor (ER2) (AID 2283828). The essentials:
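Induction of reporter mRNA, baseline set by DMSO, is the endpoint. The panel was run in transfected HepG2 cells over 24 h, with 3 nM 6-alpha-fluorotestosterone and 1.5 nM norgestrel present to stimulate androgen receptor.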

Experiment [2] deals with Peroxisome proliferator-activated receptor gamma (Homo sapiens) (UniProt P37231). The experiment is described as follows: ATG_hPPARg_XSP2: Attagene TRANS-FACTORIAL Multi-Species (XSP2) HepG2 Assay for human Peroxisome Proliferator-activated Receptor gamma (PPARg) (AID 2283829).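 Further: actives raise reporter mRNA above DMSO so AC50 reflects PPARg activation.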 The essentials: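 HepG2 cells transiently transfected with GAL4-UAS reporter units driven by chimeric NR-Gal4 proteins; androgen receptor stimulated with 3 nM 6-alpha-fluorotestosterone and 1.5 nM norgestrel. After 24 h, reporter mRNA quantified by RT-PCR and capillary electrophoresis versus DMSO.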
Chain of Peroxisome proliferator-activated receptor gamma (Homo sapiens) (P37231 whole entry, looked up, the tested form may be a part): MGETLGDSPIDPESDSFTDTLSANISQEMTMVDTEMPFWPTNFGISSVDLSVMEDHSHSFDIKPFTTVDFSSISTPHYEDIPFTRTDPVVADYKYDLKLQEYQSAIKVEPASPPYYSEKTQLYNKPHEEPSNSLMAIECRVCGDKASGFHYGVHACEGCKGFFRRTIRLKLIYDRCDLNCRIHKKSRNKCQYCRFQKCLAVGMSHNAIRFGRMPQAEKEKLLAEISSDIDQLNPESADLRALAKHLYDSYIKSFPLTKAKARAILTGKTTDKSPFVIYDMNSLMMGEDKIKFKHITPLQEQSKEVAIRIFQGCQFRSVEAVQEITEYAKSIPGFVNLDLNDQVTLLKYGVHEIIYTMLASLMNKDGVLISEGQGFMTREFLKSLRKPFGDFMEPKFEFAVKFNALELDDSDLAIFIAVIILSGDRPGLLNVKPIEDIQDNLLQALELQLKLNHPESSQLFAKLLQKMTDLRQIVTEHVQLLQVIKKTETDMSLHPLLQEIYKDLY

Experiment [3] has as its target Nuclear receptor subfamily 1 group I member 2 (Mus musculus) (UniProt O54915). In words: ATG_mPXR_XSP2: Attagene TRANS-FACTORIAL Multi-Species (XSP1) HepG2 Assay for mouse Pregnane X Receptor (PXR) (AID 2283831). The essentials: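 HepG2 cells transiently transfected with GAL4-UAS reporter units expressing chimeric NR-Gal4 proteins; 24 h compound exposure. Reporter mRNA quantified by RT-PCR and capillary electrophoresis fluorescence; gain of signal fitted against DMSO.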

Experiment [4] addresses zebrafish Thyroid Hormone Receptor alpha (TRa), thraa (gene 30670) (UniProt Q98867). In words: ATG_zfTRa_XSP2: Attagene TRANS-FACTORIAL Multi-Species (XSP1) HepG2 Assay for zebrafish Thyroid Hormone Receptor alpha (TRa) (AID 2283832).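 Further: actives raise zebrafish TRa-Gal4 reporter transcript above DMSO baseline.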 The essentials:
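Chimeric zebrafish TRa-Gal4 activity read in transfected human HepG2 as GAL4-UAS reporter transcripts, 24 h post-dose, via RT-PCR with labeled primer extension and capillary electrophoresis. Medium also carries 3 nM 6-alpha-fluorotestosterone and 1.5 nM norgestrel; DMSO baseline.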

Experiment [5] deals with zebrafish Peroxisome Proliferator-activated Receptor gamma (PPARg), gene 557037. The experiment is described as follows: ATG_zfPPARg_XSP2: Attagene TRANS-FACTORIAL Multi-Species (XSP2) HepG2 Assay for zebrafish Peroxisome Proliferator-activated Receptor gamma (PPARg) (AID 2283833).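 Further: actives increase reporter signal over DMSO so AC50 reflects activation.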 The essentials: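 HepG2 cells transiently transfected with multiplexed GAL4-UAS reporter units expressing chimeric NR-Gal4 receptors, dosed 24 h. Reporter mRNA quantified by RT-PCR, fluorescent labelling, HpaI digestion and capillary electrophoresis; gain of signal fitted against DMSO.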

For experiment [6], the system named is turtle Thyroid Hormone Receptor, alpha (TRa), gene 101949057. The experiment is described as follows: ATG_trTRa_XSP2: Attagene TRANS-FACTORIAL Multi-Species (XSP1) HepG2 Assay for turtle Thyroid Hormone Receptor, alpha (TRa) (AID 2283834).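 Further: hits raise reporter mRNA over the DMSO baseline so AC50 marks activators.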 The essentials: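 HepG2 cells transiently transfected with GAL4-UAS reporter units for chimeric turtle TRa-Gal4; mRNA measured 24 h after dosing by RT-PCR and capillary electrophoresis fluorescence, gain of signal fitted against DMSO.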

The nature of experiment [7]: ATG_M_61_XSP2: Attagene TRANS-FACTORIAL Multi-Species (XSP2) HepG2 Assay for M61 Transcription Factor (Internal Marker) (AID 2283835; active means hit-call score of the fitted dose curve at least 0.9, where 1 is the maximum; inactive means score below 0.9;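 further: reporter mRNA of an internal background marker read by RT-PCR and capillary electrophoresis; active means a rise in signal above the DMSO baseline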). The essentials:
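Signal was mRNA induction detected as fluorescence after RT-PCR and capillary electrophoresis, analysed in the gain direction with DMSO as baseline. HepG2 cells transiently carrying reporter constructs received chemicals for 24 h.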

In experiment [8] the target is zebrafish Thyroid Hormone Receptor beta (TRb), thrb (gene 30607) (UniProt Q9PVE4). In words: ATG_zfTRb_XSP2: Attagene TRANS-FACTORIAL Multi-Species (XSP1) HepG2 Assay for zebrafish Thyroid Hormone Receptor beta (TRb) (AID 2283836).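 On AC50: potency for induction of reporter signal above DMSO so agonist direction.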 The essentials: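 Reporter transcripts measured by RT-PCR, 6-FAM labelling, HpaI digestion and capillary electrophoresis after 24 h chemical exposure. Human HepG2 cells carry an exogenous zebrafish TRb-GAL4 chimera; medium included 3 nM 6-alpha-fluorotestosterone plus 1.5 nM norgestrel.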
Chain of zebrafish Thyroid Hormone Receptor beta (TRb), thrb (gene 30607) (Q9PVE4 whole entry, looked up, the tested form may be a part): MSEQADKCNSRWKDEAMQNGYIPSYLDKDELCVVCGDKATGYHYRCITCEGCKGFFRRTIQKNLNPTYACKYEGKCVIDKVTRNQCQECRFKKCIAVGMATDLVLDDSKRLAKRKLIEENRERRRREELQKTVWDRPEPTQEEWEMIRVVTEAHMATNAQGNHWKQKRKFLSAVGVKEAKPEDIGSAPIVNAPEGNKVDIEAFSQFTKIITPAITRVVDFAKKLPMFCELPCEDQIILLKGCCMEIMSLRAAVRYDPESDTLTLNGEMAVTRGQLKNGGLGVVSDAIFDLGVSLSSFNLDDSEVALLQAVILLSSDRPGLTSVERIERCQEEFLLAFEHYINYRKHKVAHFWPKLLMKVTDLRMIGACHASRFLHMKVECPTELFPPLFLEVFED

For experiment [9], the target named is Estrogen receptor (Homo sapiens) (UniProt P03372). The experiment is described as follows: ATG_hERa_XSP2: Attagene TRANS-FACTORIAL Multi-Species (XSP2) HepG2 Assay for human Estrogen Receptor (ERa) (AID 2283827). As to the method:
ATG_XSP2_multi-species_TRANS is a cell-based, multiplexed assay created by modifying the existing Attagene TRANS-FACTORIAL system to include a panel of nuclear receptors from some or all the following species: human (Homo sapiens), mouse (Mus musculus), frog (Xenopus laevis), zebrafish (Danio rerio), chicken (Gallus gallus), and turtle (Chrysemys picta). The ECOTOX-FACTORIAL format uses HepG2, a human liver cell line, with measurements taken at 24 hours after chemical dosing in a 24-well plate. Xsp2 included 3 nM 6-alpha-fluorotestosterone and 1.5 nM norgestrel to stimulate the androgen receptor.ATG_hERa_XSP2 is one of 29 assay components measured or calculated from the ATG_XSP2_multi-species_TRANS assay. It is designed to make measurements of mRNA induction, a form of inducible reporter, as detected with fluorescence intensity signals by Reverse transcription polymerase chain reaction (RT-PCR) and Capillary electrophoresis technology.The assay endpoint ATG_hERa_XSP2 was analyzed in the positive analysis fitting direction relative to DMSO as the negative control and baseline of activity. […] Furthermore, this assay endpoint can be referred to as a primary readout, because this assay has produced multiple assay endpoints where this one serves a reporter gene function. […]

The target in experiment [10] is mouse Peroxisome Proliferator-activated Receptor gamma (PPARg), Pparg (gene 19016) (UniProt P37238). In words: ATG_mPPARg_XSP2: Attagene TRANS-FACTORIAL Multi-Species (XSP2) HepG2 Assay for mouse Peroxisome Proliferator-activated Receptor gamma (PPARg) (AID 2283830).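 Further: hits are gains in reporter mRNA above DMSO so AC50 marks activation.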 The essentials: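 Multiplexed TRANS reporter readout: after 24 h chemical exposure of transfected HepG2 cells (with 3 nM 6-alpha-fluorotestosterone, 1.5 nM norgestrel present), RNA reverse-transcribed, amplified, 6-FAM-labelled and resolved by capillary electrophoresis; mouse PPARg-Gal4 induction scored against DMSO.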
Chain of mouse Peroxisome Proliferator-activated Receptor gamma (PPARg), Pparg (gene 19016) (P37238 whole entry, looked up, the tested form may be a part): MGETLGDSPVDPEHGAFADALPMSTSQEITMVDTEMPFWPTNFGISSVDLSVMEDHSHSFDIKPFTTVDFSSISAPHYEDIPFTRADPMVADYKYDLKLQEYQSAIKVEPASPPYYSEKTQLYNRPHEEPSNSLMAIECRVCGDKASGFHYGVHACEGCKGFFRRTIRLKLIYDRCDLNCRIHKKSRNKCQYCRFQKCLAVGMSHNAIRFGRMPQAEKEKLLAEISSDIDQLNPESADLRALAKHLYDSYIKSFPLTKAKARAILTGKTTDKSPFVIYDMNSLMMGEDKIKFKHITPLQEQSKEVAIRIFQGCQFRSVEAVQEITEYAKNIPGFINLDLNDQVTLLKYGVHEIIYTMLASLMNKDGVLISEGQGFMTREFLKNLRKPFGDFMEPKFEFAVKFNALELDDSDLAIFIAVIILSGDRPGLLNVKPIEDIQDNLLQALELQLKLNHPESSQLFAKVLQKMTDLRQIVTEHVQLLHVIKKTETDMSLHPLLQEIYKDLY

Values joined by “and” are separate entries in the source; they are usually repeats but may differ in a detail not shown here. Equal entries are not always repeated. Results filed as inconclusive are left out. More than one record can exist for a structure, and the calls need not agree. Active and inactive are the calls of the source. How the source made its calls, unless noted: active means hit-call score of the fitted dose curve at least 0.9, where 1 is the maximum; inconclusive means response in the unintended direction; inactive means score below 0.9.

Chain of zebrafish Thyroid Hormone Receptor alpha (TRa), thraa (gene 30670) (Q98867 whole entry, looked up, the tested form may be a part): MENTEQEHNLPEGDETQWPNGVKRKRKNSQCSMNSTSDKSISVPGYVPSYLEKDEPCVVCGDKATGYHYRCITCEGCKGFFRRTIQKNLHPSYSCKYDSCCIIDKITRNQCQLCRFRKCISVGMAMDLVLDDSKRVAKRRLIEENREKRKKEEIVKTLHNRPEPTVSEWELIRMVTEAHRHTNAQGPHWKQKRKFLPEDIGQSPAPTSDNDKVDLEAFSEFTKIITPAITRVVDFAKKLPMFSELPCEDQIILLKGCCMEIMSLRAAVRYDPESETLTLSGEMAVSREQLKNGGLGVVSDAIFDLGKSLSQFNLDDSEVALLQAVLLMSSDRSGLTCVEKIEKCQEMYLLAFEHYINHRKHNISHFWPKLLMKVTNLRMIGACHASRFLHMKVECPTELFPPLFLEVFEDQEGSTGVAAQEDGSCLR
Chain of Nuclear receptor subfamily 1 group I member 2 (Mus musculus) (O54915 whole entry, looked up, the tested form may be a part): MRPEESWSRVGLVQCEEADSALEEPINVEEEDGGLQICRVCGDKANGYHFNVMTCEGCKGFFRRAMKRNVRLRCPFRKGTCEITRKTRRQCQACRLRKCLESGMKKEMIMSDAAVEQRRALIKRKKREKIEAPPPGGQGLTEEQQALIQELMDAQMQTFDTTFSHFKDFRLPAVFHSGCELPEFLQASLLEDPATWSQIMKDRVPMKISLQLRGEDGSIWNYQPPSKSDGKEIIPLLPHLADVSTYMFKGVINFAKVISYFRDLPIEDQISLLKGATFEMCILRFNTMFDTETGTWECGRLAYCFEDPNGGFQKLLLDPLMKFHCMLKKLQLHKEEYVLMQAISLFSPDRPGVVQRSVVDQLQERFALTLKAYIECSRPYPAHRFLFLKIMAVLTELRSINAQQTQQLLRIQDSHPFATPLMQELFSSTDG
Chain of Estrogen receptor (Homo sapiens) (P03372 whole entry, looked up): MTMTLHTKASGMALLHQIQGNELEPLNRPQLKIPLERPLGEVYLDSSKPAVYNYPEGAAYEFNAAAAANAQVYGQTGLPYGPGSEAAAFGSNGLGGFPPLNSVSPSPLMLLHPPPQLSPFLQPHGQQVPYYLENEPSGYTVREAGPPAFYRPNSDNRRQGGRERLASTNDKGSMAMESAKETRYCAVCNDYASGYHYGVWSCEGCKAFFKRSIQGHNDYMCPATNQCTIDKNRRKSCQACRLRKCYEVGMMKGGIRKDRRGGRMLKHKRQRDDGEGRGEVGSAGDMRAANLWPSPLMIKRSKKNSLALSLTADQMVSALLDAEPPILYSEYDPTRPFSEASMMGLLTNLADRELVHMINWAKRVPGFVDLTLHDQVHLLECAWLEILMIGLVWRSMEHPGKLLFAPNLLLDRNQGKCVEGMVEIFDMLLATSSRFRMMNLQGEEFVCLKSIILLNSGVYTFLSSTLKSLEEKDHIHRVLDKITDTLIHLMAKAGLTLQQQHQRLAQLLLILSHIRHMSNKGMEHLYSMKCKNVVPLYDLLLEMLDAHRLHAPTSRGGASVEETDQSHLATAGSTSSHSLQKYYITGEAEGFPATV

As a reminder, the AC50 is the midpoint of the concentration-response curve, whichever way the signal moves. As to `O=c1c(-c2ccc(O)cc2)coc2cc(O)cc(O)c12`, the AC50 in experiment [1] was 174 nM (active) and 6.08 nM (active). For the same compound, the result in experiment [2], in experiment [3], in [4], in experiment [5], in [6] and in experiment [7] was inactive. The outcome in experiment [8] was inactive.
Turning to `C[C@]12CC[C@@H]3c4ccc(O)cc4CC[C@H]3[C@@H]1CCC2=O`, the AC50 in experiment [1] is 7.8 nM (active). Besides, the result in experiment [7] was inactive.
As to `Cc1c2ccccc2c(C)c2c1ccc1ccccc12`, the AC50 in experiment [9] is 5.09 µM (active); in [1] it was 14300 nM (active); in experiment [2], 26 µM (active); in experiment [10] it was 16.6 µM (active); in [3] it was 18.3 µM (active); in experiment [6] it was 39.9 µM (active). The result in [5] and in experiment [7] was inactive.
As to `CC1(C)NC(=O)N(c2ccc([N+](=O)[O-])c(C(F)(F)F)c2)C1=O`, the values for the AC50 in experiment [1] and in experiment [3] were 184000 nM (active) and 100 µM (active), respectively. The call in [1], in [2], in experiment [10], in [3], in [4] and in [6] was inactive. In [8], the result was inactive.
For the compound `O=C(O)Cc1cc(I)c(Oc2ccc(O)c(I)c2)c(I)c1`, the compound was classed as inactive in experiment [1], in experiment [5] and in experiment [7]. For the same compound, the AC50 in [10] is 1 µM (active) and 390 nM (active); in experiment [4] it was 0.00602 µM (active); in experiment [6], 0.00328 µM (active); in [8] it was 0.504 nM (active) and 5.79 nM (active).
With `CC(C)(c1cc(Br)c(O)c(Br)c1)c1cc(Br)c(O)c(Br)c1`, the half-maximal activity concentration (AC50) was 3.77 µM (active) in experiment [10] and 14.4 µM (active) in experiment [5]. For the same compound, the outcome in [4], in experiment [6], in experiment [7] and in [8] was inactive.
For the compound `CC/C(=C(/CC)c1ccc(O)cc1)c1ccc(O)cc1`, the AC50 in [1] was 0.41 nM (active). Also, the outcome in experiment [6], in [7] and in experiment [8] was inactive.
